Source: PubChem BioAssay (NCATS)
Inconclusive results are not listed. The source made the active and inactive calls. The call rests on the fitted dose curve; in most records, active means well fitted inhibition curve with a large enough effect; inconclusive means small, poorly fitted or top-dose-only effect; inactive means flat fitted curve, though single readings scatter.

Key:
Test in all cases: qHTS assay to identify novel small-molecules to repurpose for Merkel cell carcinoma treatment (AID 1296009); further: nearly all actives have a fitted effect of over 60% in size
MCC-26 = conditions: MCC and control cell lines, CellTiter-Glo viability, 72 h; series mostly up to 46 µM
Summary of the method: (§1)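 After compound transfer in DMSO, plates were kept 72 hr at 37 degree celsius. Luminescent ATP signal from CellTiter-Glo served as viability measure, normalized against DMSO and no-cell controls.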

MKL-1 = conditions: MCC and control cell lines, CellTiter-Glo viability, 72 h; series mostly up to 46 µM
Summary of the method: as §1

MKL-2 = conditions: MCC and control cell lines, CellTiter-Glo viability, 72 h; series mostly up to 46 µM
Summary of the method: as §1

NIH3T3 = conditions: MCC and control cell lines, CellTiter-Glo viability, 72 h; at 44.8 µM (top of the series) unless noted
Summary of the method: as §1

UISO = conditions: MCC and control cell lines, CellTiter-Glo viability, 72 h; series mostly up to 46 µM
Summary of the method: as §1

WaGa = conditions: MCC and control cell lines, CellTiter-Glo viability, 72 h; series mostly up to 46 µM
Summary of the method: as §1

Measured: Potency
Potency means the concentration at half of the fitted maximal effect.

COc1ccc(CCC(=O)c2c(O)cc(O[C@@H]3O[C@H](CO)[C@@H](O)[C@H](O)[C@@H]3O[C@@H]3O[C@@H](C)[C@H](O)[C@@H](O)[C@@H]3O)cc2O)cc1O
inactive: all assays above

C[C@H](CCC(=O)O)[C@H]1CCC2C3C[C@H](O)[C@@H]4C[C@H](O)CC[C@]4(C)C3CC[C@@]21C (some centres undefined)
inactive: all assays above

C[C@H]1C[C@H]2[C@@H]3CCC4=CC(=O)C=C[C@]4(C)[C@@H]3C(=O)C[C@]2(C)[C@@]1(O)C(=O)CO
inactive: all assays above

OCc1ccccc1O[C@@H]1O[C@H](CO)[C@H](O)[C@H](O)[C@H]1O
inactive: all assays above

CC(C)[C@H](CO)Nc1nc(Nc2cccc(Cl)c2)c2ncn(C(C)C)c2n1
inactive: MCC-26

CC(=O)C1=C(O)C=C2Oc3c(C(C)=O)c(O)c(C)c(O)c3C2(C)C1=O (centres undefined)
inactive: all assays above

O=C(Nc1nnc(-c2ccco2)o1)c1cc(-c2ccccc2)nc2ccccc12
inactive: MCC-26

O=C(O)C(=O)Nc1cccc(C2=NN=N[N]2)c1
not listed: NIH3T3
inactive: all other assays above

COC1=C(OC)C(=O)C(CC=C(C)CCC=C(C)CCC=C(C)CCC=C(C)CCC=C(C)CCC=C(C)CCC=C(C)CCC=C(C)CCC=C(C)CCC=C(C)C)=C(C)C1=O
not listed: NIH3T3
inactive: all other assays above

CCCCCCCN(CC)CCCC(O)c1ccc(NS(C)(=O)=O)cc1 (centres undefined)
not listed: NIH3T3
inactive: all other assays above

COc1cc([C@@H]2c3cc4c(cc3[C@@H](O[C@@H]3O[C@@H]5CO[C@@H](c6cccs6)O[C@@H]5[C@H](O)[C@@H]3O)[C@H]3COC(=O)[C@H]23)OCO4)cc(OC)c1O
active: MCC-26 2.35 µM | MKL-1 0.235 µM | MKL-2 0.118 µM | UISO 1.87 µM

Cc1noc(-c2ccc(CSCCC(=O)O)cc2)c1NC(=O)OC(C)c1ccccc1Cl (centres undefined)
not listed: NIH3T3
inactive: all other assays above

OC[C@@H](O)[C@@H](O)[C@H](O)[C@@H](O)CO
not listed: NIH3T3
inactive: all other assays above

COc1ccnc2[nH]cc(C(=O)C(=O)N3CCN(C(=O)c4ccccc4)C[C@@H]3C)c12
not listed: NIH3T3
inactive: all other assays above

CN1[C@H]2CC(OC(=O)[C@@H](CO)c3ccccc3)C[C@H]1[C@H]1O[C@H]12 (some centres undefined)
not listed: NIH3T3
inactive: all other assays above

CC(=O)O[C@H]1C[C@@H]2CC[C@H]3[C@H]4C[C@H]([N+]5(C)CCCCC5)[C@@H](OC(C)=O)[C@@]4(C)CC[C@@H]3[C@@]2(C)C[C@H]1N1CCCCC1
not listed: NIH3T3
inactive: all other assays above

CC1(C)CC(O)CC(C)(C)N1[O]
not listed: NIH3T3
inactive: all other assays above

COc1cc(OC)c(NC(=O)Nc2cc(C)on2)cc1Cl
not listed: NIH3T3
inactive: all other assays above

Cc1cc(-c2nnc3n2CCCCC3)c(C)n1-c1ccccc1
active: MKL-2 20.9 µM
inactive: MCC-26 | MKL-1 | UISO

C[C@@H](NCc1cc2ccccc2[nH]1)c1cccc2ccccc12
not listed: NIH3T3
inactive: all other assays above

O=C(O)CCCCCC(=O)NN=C1CCCC1
not listed: NIH3T3
inactive: all other assays above

CN(C)CCN1C(=O)c2cccc3cc(N)cc(c23)C1=O
active: MKL-1 14.8 µM | MKL-2 18.7 µM | UISO 7.43 µM | WaGa 9.35 µM
inactive: MCC-26

COc1ccc(Nc2nccc(NCCO)n2)cc1
not listed: NIH3T3
inactive: all other assays above

COC(=O)[C@H](CCCN=C(N)N)NS(=O)(=O)c1ccc(C)cc1
not listed: NIH3T3
inactive: all other assays above

C[C@@H](Oc1ccc2[nH]nc(C=Cc3cnn(CCO)c3)c2c1)c1c(Cl)cncc1Cl
inactive: MKL-2
active: MCC-26 16.6 µM | MKL-1 7.43 µM | UISO 20.9 µM
